# Measured values: PubChem BioAssay (Tox21)
# “And” between values parts separate entries of the source, which are not always exact repeats. Identical values can stand only once. Values without a mark were called inactive. Records with an inconclusive call do not appear. Entries that show only a call come without a potency. The source made the active and inactive calls. Unless noted, the call rests on the fitted dose curve; in most records, active means well fitted curve in the direction sought with a large enough effect in the repeat runs; inconclusive means weak or mixed curves; inactive means no such curve, though single readings can be large; an effect the other way counts as inactive or inconclusive.
# Legend:
# [1] = qHTS assay for small molecule agonists of the p53 signaling pathway (AID 651631; calls by dose curve; further: nearly all actives have a fitted effect of over 15% in size); conditions: HCT-116 p53RE-bla reporter, beta-lactamase FRET ratio, 16 h; series mostly up to 73.3 µM
# In short: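 Quantitative high-throughput format: 4,000 p53RE-bla HCT-116 cells/well, 5 h pre-incubation, 16 h compound exposure at 37 °C, 2 h room-temperature substrate step, fluorescence intensity measured.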
# [2] = molecular target: Glucocorticoid receptor (Homo sapiens) (UniProt P04150); experiment: qHTS assay to identify small molecule antagonists of the glucocorticoid receptor (GR) signaling pathway (AID 720692; active means well fitted inhibition curve with a large enough effect in the signal ratio in the repeat runs, not every such curve was filed as active; the % refers to the signal ratio; further: potency means the concentration at half of the fitted maximal effect); conditions: GR-bla HeLa, beta-lactamase FRET ratio, dexamethasone-stimulated, 18 h; series mostly up to 58.5 µM
# Glucocorticoid receptor (Homo sapiens), sequence (P04150 whole entry, looked up): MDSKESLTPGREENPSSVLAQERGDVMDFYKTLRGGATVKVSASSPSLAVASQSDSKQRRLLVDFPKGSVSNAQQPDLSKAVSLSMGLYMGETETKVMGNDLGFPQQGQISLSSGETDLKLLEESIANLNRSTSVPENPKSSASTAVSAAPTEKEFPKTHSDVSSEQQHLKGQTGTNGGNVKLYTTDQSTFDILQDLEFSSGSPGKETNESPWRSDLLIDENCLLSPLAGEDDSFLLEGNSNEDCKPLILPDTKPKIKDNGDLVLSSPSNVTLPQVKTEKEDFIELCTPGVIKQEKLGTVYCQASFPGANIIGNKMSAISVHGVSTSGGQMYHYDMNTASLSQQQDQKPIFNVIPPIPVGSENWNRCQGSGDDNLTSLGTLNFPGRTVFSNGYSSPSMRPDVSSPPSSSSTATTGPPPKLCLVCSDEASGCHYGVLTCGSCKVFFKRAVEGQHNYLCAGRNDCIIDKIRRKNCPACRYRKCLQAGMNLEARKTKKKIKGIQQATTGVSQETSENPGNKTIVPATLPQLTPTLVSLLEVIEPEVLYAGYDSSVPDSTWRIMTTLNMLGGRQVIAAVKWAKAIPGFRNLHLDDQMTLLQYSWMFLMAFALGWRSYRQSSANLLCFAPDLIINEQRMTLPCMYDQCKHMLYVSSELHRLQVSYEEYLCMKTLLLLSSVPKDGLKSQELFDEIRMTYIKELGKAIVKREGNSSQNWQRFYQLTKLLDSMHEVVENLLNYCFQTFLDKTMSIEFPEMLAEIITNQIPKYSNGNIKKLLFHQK
# In short: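 GR-bla HeLa cells carrying a GRE-driven beta-lactamase reporter received compound after 4 h plating, then dexamethasone (5 nM final). After 18 h at 37C, the FRET substrate was loaded for 2 h at room temperature and fluorescence read.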
# [3] = qHTS assay for identifying genotoxic compounds that show differential cytotoxicity against isogenic chicken DT40 cell lines with known DNA damage response pathways - Rad54/Ku70 mutant cell line (AID 743015); conditions: DT40 Rad54/Ku70 mutant viability, CellTiter-Glo, 40 h; series mostly up to 66.8 µM; further: nearly all actives have a fitted effect of over 60% in size; further: potency means the concentration at half of the fitted maximal effect
# [4] = molecular target: Nuclear receptor subfamily 1 group I member 2 (Rattus norvegicus) (UniProt Q9R1A7); experiment: Rat pregnane X receptor (rPXR) activation by small molecules, qHTS assay (AID 1346983); conditions: rPXR luciferase reporter cells, One-Glo luminescence, 24 h; max activation: stronger effect = higher value; further: nearly all actives have a fitted effect of over 20% in size
# Nuclear receptor subfamily 1 group I member 2 (Rattus norvegicus), sequence (Q9R1A7 whole entry, looked up): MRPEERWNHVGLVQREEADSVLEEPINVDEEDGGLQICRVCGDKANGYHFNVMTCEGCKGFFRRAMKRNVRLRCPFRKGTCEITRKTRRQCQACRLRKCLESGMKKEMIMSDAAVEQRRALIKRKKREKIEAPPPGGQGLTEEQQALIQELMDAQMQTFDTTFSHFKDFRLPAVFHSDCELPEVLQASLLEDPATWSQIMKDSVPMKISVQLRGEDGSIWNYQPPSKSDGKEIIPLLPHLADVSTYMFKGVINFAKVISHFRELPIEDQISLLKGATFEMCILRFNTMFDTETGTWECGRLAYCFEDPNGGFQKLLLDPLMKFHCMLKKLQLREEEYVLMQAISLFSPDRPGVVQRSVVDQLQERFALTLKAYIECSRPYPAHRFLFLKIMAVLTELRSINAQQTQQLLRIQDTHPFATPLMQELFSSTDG
# In short: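 Cell-based rPXR activation assay: rPXR cells, 2,000 per well, rested 5hr at 37 C, then exposed to compounds in DMSO for 24 hr at 37 C. Luciferase activity read by One-Glo luminescence after 30 min at room temperature.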
# [5] = molecular target: Androgen receptor (Homo sapiens) (UniProt P10275); experiment: qHTS assay to identify small molecule antagonists of the androgen receptor (AR) signaling pathway (AID 743035; active means well fitted inhibition curve with a large enough effect in the signal ratio in the repeat runs, not every such curve was filed as active; the % refers to the signal ratio; further: potency means the concentration at half of the fitted maximal effect); conditions: HEK293 AR-UAS-bla, R1881-stimulated, beta-lactamase FRET, 16 h; series mostly up to 58.5 µM
# Androgen receptor (Homo sapiens), sequence (P10275 whole entry, looked up): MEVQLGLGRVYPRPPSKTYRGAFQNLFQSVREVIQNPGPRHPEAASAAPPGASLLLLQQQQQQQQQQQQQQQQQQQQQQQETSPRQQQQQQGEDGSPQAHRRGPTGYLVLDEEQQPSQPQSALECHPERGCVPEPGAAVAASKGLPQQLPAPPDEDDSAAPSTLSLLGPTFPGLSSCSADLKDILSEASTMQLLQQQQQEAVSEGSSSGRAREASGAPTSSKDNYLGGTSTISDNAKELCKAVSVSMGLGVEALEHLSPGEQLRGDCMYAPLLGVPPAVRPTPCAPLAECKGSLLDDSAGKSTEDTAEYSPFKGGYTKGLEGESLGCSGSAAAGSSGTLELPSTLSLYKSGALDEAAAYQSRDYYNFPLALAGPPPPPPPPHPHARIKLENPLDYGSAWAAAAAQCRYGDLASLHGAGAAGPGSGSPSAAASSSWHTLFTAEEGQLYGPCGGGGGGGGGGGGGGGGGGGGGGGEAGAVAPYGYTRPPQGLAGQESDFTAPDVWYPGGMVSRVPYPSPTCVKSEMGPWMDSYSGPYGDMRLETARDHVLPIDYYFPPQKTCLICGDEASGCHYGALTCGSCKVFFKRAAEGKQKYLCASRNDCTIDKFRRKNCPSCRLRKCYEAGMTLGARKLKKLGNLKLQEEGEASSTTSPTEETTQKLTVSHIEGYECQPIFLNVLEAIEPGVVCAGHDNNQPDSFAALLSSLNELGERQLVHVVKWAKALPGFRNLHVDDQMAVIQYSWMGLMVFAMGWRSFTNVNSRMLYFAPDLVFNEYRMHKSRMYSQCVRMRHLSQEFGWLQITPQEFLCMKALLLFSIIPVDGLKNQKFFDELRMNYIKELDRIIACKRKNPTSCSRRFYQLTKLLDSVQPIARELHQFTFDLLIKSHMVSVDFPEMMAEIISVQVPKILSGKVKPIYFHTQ
# In short: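 HEK293 cells stably carrying UAS-beta-lactamase reporter, 2,000/well, given compounds plus R1881 agonist and incubated 16 h at 37C. LiveBLAzer B/G FRET substrate then added for 2 h at room temperature before fluorescence reading.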
# [6] = molecular target: Androgen receptor (Homo sapiens) (UniProt P10275); experiment: qHTS assay to identify small molecule agonists of the androgen receptor (AR) signaling pathway (AID 743036; active means well fitted activation curve with a large enough effect in the signal ratio in the repeat runs, with a control signal flat, not every such curve was filed as active; the % refers to the signal ratio); conditions: HEK293 AR-UAS-bla GripTite, beta-lactamase FRET ratio, 16 h; series mostly up to 62.4 µM
# In short: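 Beta-lactamase under UAS control, stably integrated in HEK293 GripTite cells, reports receptor activation. After 16 h compound treatment, cells received FRET substrate for 2 h at room temperature before fluorescence reading.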
# [7] = molecular target: Estrogen receptor (Homo sapiens) (UniProt P03372); experiment: qHTS assay to identify small molecule antagonists of the estrogen receptor alpha (ER-alpha) signaling pathway (AID 743069; active means well fitted curve in the direction sought with a large enough effect in the signal ratio in the repeat runs, not every such curve was filed as active; the % refers to the signal ratio; further: potency means the concentration at half of the fitted maximal effect); conditions: HEK293 ER-alpha-UAS-bla, beta-lactamase ratio, antagonist mode; series mostly up to 69.4 µM
# Estrogen receptor (Homo sapiens), sequence (P03372 whole entry, looked up): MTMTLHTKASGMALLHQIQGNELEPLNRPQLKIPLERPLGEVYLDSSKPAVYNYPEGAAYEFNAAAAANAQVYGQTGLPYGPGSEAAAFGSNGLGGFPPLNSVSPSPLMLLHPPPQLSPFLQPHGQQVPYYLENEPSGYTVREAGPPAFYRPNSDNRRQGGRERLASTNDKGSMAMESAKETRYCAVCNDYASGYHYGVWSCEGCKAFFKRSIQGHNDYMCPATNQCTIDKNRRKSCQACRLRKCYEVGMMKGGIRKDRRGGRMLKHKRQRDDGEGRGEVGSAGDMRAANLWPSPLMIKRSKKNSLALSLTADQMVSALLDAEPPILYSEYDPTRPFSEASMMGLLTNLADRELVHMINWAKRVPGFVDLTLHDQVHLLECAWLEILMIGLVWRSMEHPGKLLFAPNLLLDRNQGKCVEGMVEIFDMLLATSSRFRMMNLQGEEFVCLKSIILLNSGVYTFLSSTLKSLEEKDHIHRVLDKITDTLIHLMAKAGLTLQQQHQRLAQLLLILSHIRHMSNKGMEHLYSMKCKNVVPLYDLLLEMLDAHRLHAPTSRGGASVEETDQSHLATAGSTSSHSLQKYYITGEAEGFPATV
# In short: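 Reporter cells (ER-alpha-bla, HEK293 background) are conditioned overnight in stripped-serum medium (2% charcoal-stripped FBS). Compound and 17beta-estradiol exposure runs 18 hr at 37C, 5% CO2.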
# [8] = molecular target: Nuclear receptor subfamily 1 group I member 2 (Homo sapiens) (UniProt O75469); experiment: Human pregnane X receptor (PXR) activation by small molecules, qHTS assay (AID 1346985); conditions: DPX-2 HepG2 CYP3A4-luciferase, 24 h; series mostly up to 38.3 µM; further: nearly all actives have a fitted effect of over 40% in size; further: potency means the concentration at half of the fitted maximal effect
# In short: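 DPX-2 cells (HepG2 co-transfected with a PXR response element and a CYP3A4-promoter luciferase construct) were seeded at 2,000 per well, rested 5 hr at 37C, then exposed to DMSO-dissolved compounds for 24 hr. Activation was read as luciferase luminescence.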
# [9] = molecular target: Androgen receptor (Homo sapiens) (UniProt P10275); experiment: qHTS assay to identify small molecule antagonists of the androgen receptor (AR) signaling pathway using the MDA cell line (AID 743042; further: nearly all actives have a fitted effect of over 55% in size); conditions: MDA-kb2 AR-luc, MMTV luciferase, R1881 antagonist, 16 h; series mostly up to 70.3 µM
# In short: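 MDA-kb2 breast carcinoma cells carrying MMTV-luciferase (AR/GR responsive) were co-treated with compounds and the agonist R1881 for 16 h at 37C. Inhibition read as ONE-Glo luminescence; CellTiter-Fluor fluorescence measured in parallel for cytotoxicity.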
# [10] = molecular target: Acetylcholinesterase (Homo sapiens) (UniProt P22303); experiment: Acetylcholinesterase (AChE) small molecule antagonists: enzyme-based qHTS assay with human liver microsomes (AID 1347399; calls by dose curve; further: nearly all actives have a fitted effect of over 60% in size); conditions: Potency: qHTS inhibition; outcome: qHTS inhibition; series mostly up to 115 µM
# Acetylcholinesterase (Homo sapiens), sequence (P22303 whole entry, looked up): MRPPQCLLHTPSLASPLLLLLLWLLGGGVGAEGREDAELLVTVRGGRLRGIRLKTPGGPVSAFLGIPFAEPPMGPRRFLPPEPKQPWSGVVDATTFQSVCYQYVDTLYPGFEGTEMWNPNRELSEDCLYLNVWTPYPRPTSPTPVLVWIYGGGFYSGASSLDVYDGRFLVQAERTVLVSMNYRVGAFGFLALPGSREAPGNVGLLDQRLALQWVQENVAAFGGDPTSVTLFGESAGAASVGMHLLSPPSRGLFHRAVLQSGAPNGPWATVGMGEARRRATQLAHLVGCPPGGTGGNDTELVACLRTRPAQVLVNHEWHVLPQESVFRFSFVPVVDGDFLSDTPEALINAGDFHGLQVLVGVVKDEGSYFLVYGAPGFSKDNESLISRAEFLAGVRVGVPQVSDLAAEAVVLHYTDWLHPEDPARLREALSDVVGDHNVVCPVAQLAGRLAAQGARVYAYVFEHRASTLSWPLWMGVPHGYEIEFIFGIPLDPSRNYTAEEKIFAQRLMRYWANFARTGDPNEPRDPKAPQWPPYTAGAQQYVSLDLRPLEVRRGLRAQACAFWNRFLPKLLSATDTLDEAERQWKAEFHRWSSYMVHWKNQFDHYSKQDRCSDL
# In short: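 Recombinant human AChE (50 mU/mL in the enzyme mix) and human liver microsomes (0.25 mg/mL final) were preincubated with compound and NADPH (0.25 mg/mL final) for 30 min at 37 C. Acetylthiocholine/DTNB was then added; thiocholine was read colorimetrically after 10 min at room temperature.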
# [11] = molecular target: Androgen receptor (Homo sapiens) (UniProt P10275); experiment: qHTS assay to identify small molecule agonists of the androgen receptor (AR) signaling pathway using the MDA cell line (AID 743040; further: nearly all actives have a fitted effect of over 20% in size); conditions: MDA-kb2 AR-luc cells, MMTV luciferase, 16 h; series mostly up to 70.3 µM
# In short: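 Human breast carcinoma MDA-kb2 reporter cells (MMTV-luc, AR/GR elements) were treated for 16 h at 37C in 0% CO2 following a 5 h settling period. Signal was quantified by ONE-Glo luminescence.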
smiles,measurement,setting,value
CC(C)[C@@]1(NC(=O)[C@@H]2C[C@@H]3c4cccc5[nH]cc(c45)C[C@H]3N(C)C2)O[C@@]2(O)[C@@H]3CCCN3C(=O)[C@H](Cc3ccccc3)N2C1=O,Potency,[1],inactive
same,Potency,[2],inactive
same,Potency,[3],23.7 µM (active) and 26.6 µM (active)
same,max activation,[4],-8.17%
O=C1Nc2ccc(Cl)cc2C(c2ccccc2Cl)=NC1O (stereo not given),Potency,[1],inactive
same,Potency,[2],inactive
same,Potency,[3],inactive
same,Potency,[5],inactive
same,Potency,[6],inactive
same,Potency,[7],inactive
same,Potency,[8],inactive
C=CC[C@]1(O)CC[C@H]2[C@@H]3CCC4=CCCC[C@@H]4[C@H]3CC[C@@]21C,Potency,[1],inactive
same,Potency,[2],7.56 µM (active)
same,max activation,[4],1.23%
CC(=O)O[C@H]1C[C@H](O[C@H]2[C@@H](O)C[C@H](O[C@H]3[C@@H](O)C[C@H](O[C@H]4CC[C@@]5(C)[C@H](CC[C@@H]6[C@@H]5C[C@@H](O)[C@]5(C)[C@@H](C7=CC(=O)OC7)CC[C@]65O)C4)O[C@@H]3C)O[C@@H]2C)O[C@H](C)[C@H]1O[C@@H]1O[C@H](CO)[C@@H](O)[C@H](O)[C@H]1O,Potency,[3],668 nM (active)
same,Potency,[5],0.301 µM (active)
same,Potency,[8],inactive
C[C@H]1CC[C@]2(NC1)O[C@H]1C[C@H]3[C@@H]4CC[C@H]5C[C@@H](O)CC[C@]5(C)[C@H]4CC[C@]3(C)[C@H]1[C@@H]2C,Potency,[1],inactive
same,Potency,[3],inactive
same,Potency,[7],inactive
same,Potency,[8],inactive
F/C(COc1ccc2c(c1)[nH]c1ccccc12)=C1/CN2CCC1CC2,Potency,[3],7500 nM (active)
same,Potency,[7],19 µM [inhibitor] (active)
same,Potency,[8],22.4 µM (active)
C[C@@H]([C@H](O)c1ccccc1)N(C)C,Potency,[1],inactive
same,Potency,[2],inactive
same,Potency,[3],inactive
same,Potency,[7],inactive
same,Potency,[8],inactive
C=CCN1CC[C@]23c4c5ccc(O)c4O[C@H]2[C@@H](O)C=C[C@H]3[C@H]1C5,Potency,[5],inactive
same,Potency,[6],inactive
same,Potency,[9],inactive
same,Potency,[8],inactive
Cc1nnc2n1-c1ccc(Cl)cc1C(c1ccccc1Cl)=NC2,Potency,[1],inactive
same,Potency,[3],inactive
same,max activation,[4],3.04%
NCCNCCNCCNCCN,Potency,[10],inactive
O=[N+]([O-])c1cc(I)c(O)c(I)c1,Potency,[11],inactive
same,Potency,[9],inactive
same,max activation,[4],-2.81%
same,Potency,[8],inactive
C[C@@H](Cc1ccccc1)NCCC(c1ccccc1)c1ccccc1,Potency,[1],inactive
same,Potency,[3],7170 nM (active)
same,Potency,[7],inactive
OC[C@@H](O)[C@H]1O[C@@H]2O[C@@H](C(Cl)(Cl)Cl)O[C@@H]2[C@H]1O,Potency,[2],inactive
same,Potency,[3],inactive
same,Potency,[7],inactive
same,max activation,[4],-2%
same,Potency,[8],inactive
O=C(CS(=O)C(c1ccccc1)c1ccccc1)NO (stereo not given),Potency,[7],inactive
same,Potency,[8],inactive
C/C(=C\c1csc(C)n1)[C@@H]1C[C@@H]2O[C@]2(C)CCC[C@H](C)[C@H](O)[C@@H](C)C(=O)C(C)(C)[C@@H](O)CC(=O)O1,Potency,[3],3.8 nM (active)
same,Potency,[5],0.0239 µM (active)
same,Potency,[9],inactive
same,Potency,[7],inactive
same,Potency,[8],7.94 µM (active)
Cc1cccc(C(C)c2cnc[nH]2)c1C (stereo not given),Potency,[8],inactive
NCC(O)c1cccc(O)c1 (stereo not given),Potency,[1],inactive
same,Potency,[2],inactive
same,Potency,[3],inactive
same,Potency,[5],inactive
same,Potency,[6],inactive
same,Potency,[9],inactive
same,Potency,[7],inactive
same,Potency,[8],inactive
